Records with an inconclusive call do not appear. Calls of active or inactive are those of the source. Calls follow the shape of the full dose curve.
What was measured:
[1] = target: Acetylcholinesterase (Homo sapiens) (UniProt P22303); experiment: Acetylcholinesterase (AChE) small molecule antagonists: colormetric cell-based qHTS assay (AID 1347395); also: nearly all actives have a fitted effect of over 30% in size
How it was run: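 Colorimetric readout: DTNB quantifies thiocholine from acetylthiocholine hydrolysed by endogenous AChE of SH-SY5Y cells (2,000/well, plated overnight). Compound pretreatment 30 min, substrate incubation 90 min, both 37 C.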

[2] = target: Acetylcholinesterase (Homo sapiens) (UniProt P22303); experiment: Acetylcholinesterase (AChE) small molecule antagonists: enzyme-based qHTS assay (AID 1347397); conditions: Potency: AChE enzyme activity inhibition; outcome: AChE enzyme activity inhibition; also: nearly all actives have a fitted effect of over 55% in size
How it was run: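 Absorbance-based detection of thiocholine with DTNB served as the read-out. Recombinant human AChE was exposed to compound for 30 min at RT before a 10 min RT incubation with acetylthiocholine.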

[3] = target: Acetylcholinesterase (Homo sapiens) (UniProt P22303); experiment: Acetylcholinesterase (AChE) small molecule antagonists: fluorescence cell-based qHTS assay (AID 1347398); conditions: Potency: AChE activity; outcome: AChE activity; also: nearly all actives have a fitted effect of over 50% in size
How it was run: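 Fluorimetric cell-based assay: intact SH-SY5Y cells, 30 min compound preincubation at 37 C, acetylthiocholine substrate with thiol probe Thiolite Green, 40 min RT development, fluorescence 490/520 nm.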

[4] = target: Acetylcholinesterase (Homo sapiens) (UniProt P22303); experiment: Acetylcholinesterase (AChE) small molecule antagonists: enzyme-based qHTS assay with human liver microsomes (AID 1347399); conditions: Potency: qHTS inhibition; outcome: qHTS inhibition; also: nearly all actives have a fitted effect of over 60% in size
How it was run: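 Recombinant human AChE (50 mU/mL in the enzyme mix) and human liver microsomes (0.25 mg/mL final) were preincubated with compound and NADPH (0.25 mg/mL final) for 30 min at 37 C. Acetylthiocholine/DTNB was then added; thiocholine was read colorimetrically after 10 min at room temperature.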
% is scaled to controls: 0 for no effect and ±100 for the full control effect.

Chain of Acetylcholinesterase (Homo sapiens) (P22303 whole entry, looked up): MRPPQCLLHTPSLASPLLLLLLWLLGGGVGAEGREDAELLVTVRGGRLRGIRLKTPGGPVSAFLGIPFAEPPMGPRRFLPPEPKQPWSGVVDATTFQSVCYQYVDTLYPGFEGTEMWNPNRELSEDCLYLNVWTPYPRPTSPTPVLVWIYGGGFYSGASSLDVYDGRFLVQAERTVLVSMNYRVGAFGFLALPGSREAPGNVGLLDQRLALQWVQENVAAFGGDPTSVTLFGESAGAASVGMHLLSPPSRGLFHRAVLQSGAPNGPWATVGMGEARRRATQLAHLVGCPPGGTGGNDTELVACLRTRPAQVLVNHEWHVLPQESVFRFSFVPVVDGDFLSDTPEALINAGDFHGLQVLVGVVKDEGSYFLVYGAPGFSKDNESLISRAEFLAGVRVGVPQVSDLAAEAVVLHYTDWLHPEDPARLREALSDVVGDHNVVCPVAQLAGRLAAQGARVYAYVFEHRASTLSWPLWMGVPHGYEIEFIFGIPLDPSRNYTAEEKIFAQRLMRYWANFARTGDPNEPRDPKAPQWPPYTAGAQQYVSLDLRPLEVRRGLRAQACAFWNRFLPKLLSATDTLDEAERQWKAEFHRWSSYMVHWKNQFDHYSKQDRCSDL

Nc1nnnn1-c1ccccc1
inactive: Potency [1] | Potency [2] | Potency [3] | Potency [4]

C[C@@H](C1=C(CCN(C)C)Cc2ccccc21)c1ccccn1
inactive: Potency [1] | Potency [2] | Potency [3] | Potency [4]

C=C(C)CC(C)(C)C
inactive: Potency [1] | Potency [2] | Potency [3] | Potency [4]

CCCCCCCCCCCCCCCCCC#N
inactive: Potency [1] | Potency [2] | Potency [3] | Potency [4]

Cc1ccc(C)c(O)c1C
inactive: Potency [1] | Potency [2] | Potency [3] | Potency [4]

Cn1c(=O)c2c(ncn2CCO)n(C)c1=O
inactive: Potency [1] | Potency [2] | Potency [3] | Potency [4]

CC(C)OP(=O)(CP(=O)(OC(C)C)OC(C)C)OC(C)C
inactive: Potency [1] | Potency [2] | Potency [3] | Potency [4]

Cc1cccc(C(=O)O)c1O
inactive: Potency [1] | Potency [2] | Potency [3] | Potency [4]

CC1=CC(C)C(C=O)CC1 (stereo not given)
inactive: Potency [1] | Potency [2] | Potency [3] | Potency [4]

O=C1CCCCCCCCCCCN1
inactive: Potency [1] | Potency [2] | Potency [3] | Potency [4]

O=[N+]([O-])c1nccn1CO[C@@H](CO)[C@H](O)CO
inactive: Potency [1] | Potency [2] | Potency [3] | Potency [4]

CC(C)(C)c1ccc(CCC=O)cc1
inactive: Potency [1] | Potency [2] | Potency [3] | Potency [4]

CCOC(/C=C(\C)CCC=C(C)C)OCC
inactive: Potency [1] | Potency [2] | Potency [3] | Potency [4]

CCCCCCOC(=O)C(C)C
inactive: Potency [1] | Potency [2] | Potency [3] | Potency [4]

CCCCC/C=C/C=C/C=O
inactive: Potency [1] | Potency [2] | Potency [3] | Potency [4]

CCCCCCCCCCCCCCCCCCO
inactive: Potency [1] | Potency [2] | Potency [3] | Potency [4]

C[C@@H]1C[C@H]2[C@@H]3CCC4=CC(=O)C=C[C@]4(C)[C@@]3(F)[C@@H](O)C[C@]2(C)[C@@]1(O)C(=O)COC(=O)c1ccncc1
inactive: Potency [1] | Potency [2] | Potency [3] | Potency [4]

C=C(C)C1CC=C(C)C(=O)C1 (stereo not given)
inactive: Potency [1] | Potency [2] | Potency [3] | Potency [4]

O=C(O)c1cc(N=Nc2ccc(S(=O)(=O)Nc3ccccn3)cc2)ccc1O
inactive: Potency [1] | Potency [2] | Potency [3] | Potency [4]

CC(C)CNCC(C)C
inactive: Potency [1] | Potency [2] | Potency [3] | Potency [4]

CC(O)C(=O)O (stereo not given)
inactive: Potency [1] | Potency [2] | Potency [3] | Potency [4]

CC(C)c1ccccc1N
inactive: Potency [1] | Potency [2] | Potency [3] | Potency [4]

Cc1cccc(C)c1NC(=O)CN1CCCCCC1
inactive: Potency [1] | Potency [2] | Potency [3] | Potency [4]

N[C@@H](C(=O)N[C@@H]1C(=O)N2C(C(=O)O)=C(Cl)CS[C@H]12)c1ccccc1
inactive: activity, negative = inhibition [1] -0.844% [at 10.5 µM] | activity change, negative = inhibition [2] -0.554% [at 10.5 µM] | activity change, negative = inhibition [3] 7.33% [at 10.5 µM] | activity change, negative = inhibition [4] -5.46% [at 10.5 µM]

Cc1cc(C(C)(C)C)c(O)c(C)c1Cn1c(=O)n(Cc2c(C)cc(C(C)(C)C)c(O)c2C)c(=O)n(Cc2c(C)cc(C(C)(C)C)c(O)c2C)c1=O
inactive: Potency [1] | Potency [2] | Potency [3] | Potency [4]

CCC(=O)OCc1ccccc1
inactive: Potency [1] | Potency [2] | Potency [3] | Potency [4]

Cc1ncsc1CCO
inactive: Potency [1] | Potency [2] | Potency [3] | Potency [4]

O=C1OC(=O)C2CC=CCC12 (stereo not given)
inactive: Potency [1] | Potency [2] | Potency [3] | Potency [4]

CC1CCC(C(C)CS)CC1S (stereo not given)
inactive: Potency [1] | Potency [2] | Potency [3] | Potency [4]

Cc1cccc(S(=O)(=O)O)c1C
inactive: Potency [1] | Potency [2] | Potency [3] | Potency [4]

O=C(O)c1ccccc1NCCc1ccccc1
inactive: Potency [1] | Potency [2] | Potency [3] | Potency [4]

O=C(NCN1CCOCC1)c1cnccn1
inactive: Potency [1] | Potency [2] | Potency [3] | Potency [4]

CCC(C)(C)C1CCCCC1OC(C)=O (stereo not given)
inactive: Potency [1] | Potency [2] | Potency [3] | Potency [4]

C=C(C)[C@H]1CC=C(C)C(=O)C1
inactive: Potency [1] | Potency [2] | Potency [3] | Potency [4]

CC(C)(C)NCC(O)c1cc(O)cc(O)c1 (stereo not given)
inactive: Potency [1] | Potency [2] | Potency [3] | Potency [4]

CCOC(=O)c1cc(=O)c2c(OCC(COc3cccc4oc(C(=O)OCC)cc(=O)c34)OC(=O)[C@@H](N)CCCCN)cccc2o1
inactive: Potency [1] | Potency [2] | Potency [3] | Potency [4]

CCCCCCCC/C=C\CCCCCCCCN
inactive: Potency [1] | Potency [2] | Potency [3] | Potency [4]

COc1ccccc1OCC1CNC(=O)O1 (stereo not given)
inactive: Potency [1] | Potency [2] | Potency [3] | Potency [4]

CN1CCC[C@H]1c1cccnc1
inactive: Potency [1] | Potency [2] | Potency [3] | Potency [4]

C[C@@H]1CC[C@@]2(OC1)O[C@H]1C[C@H]3[C@@H]4CC[C@H]5C[C@@H](O)CC[C@]5(C)[C@H]4CC(=O)[C@]3(C)[C@H]1[C@@H]2C
inactive: activity, negative = inhibition [1] -3.52% [at 10.5 µM] | activity change, negative = inhibition [2] -1.66% [at 10.5 µM] | activity change, negative = inhibition [3] -1.2% [at 10.5 µM] | activity change, negative = inhibition [4] -3.36% [at 10.5 µM]

C=C(C)C(=O)OCCN(C)C
inactive: Potency [1] | Potency [2] | Potency [3] | Potency [4]

O=C(O)CC(C(=O)O)S(=O)(=O)O (stereo not given)
inactive: Potency [1] | Potency [2] | Potency [3] | Potency [4]

CCCC1CCC(=O)O1 (stereo not given)
inactive: Potency [1] | Potency [2] | Potency [3] | Potency [4]

NC(=O)N(O)[C@@H]1COc2cc(OCc3ccccc3)ccc21
inactive: Potency [1] | Potency [2] | Potency [3] | Potency [4]

CN(C)CCCN(C)CCCN(C)C
inactive: Potency [1] | Potency [2] | Potency [3] | Potency [4]

CCN(CCO)CCCC(C)Nc1ccnc2cc(Cl)ccc12 (stereo not given)
inactive: activity, negative = inhibition [1] -5.02% [at 10.5 µM] | activity change, negative = inhibition [2] -2.76% [at 10.5 µM] | activity change, negative = inhibition [3] -7.12% [at 10.5 µM] | activity change, negative = inhibition [4] -0.168% [at 10.5 µM]

CCCN1C=CN(C)C1
inactive: Potency [1] | Potency [2] | Potency [3] | Potency [4]

CCCCCCCC/C=C\CCCCCCCC(=O)O
inactive: Potency [1] | Potency [2] | Potency [3] | Potency [4]

O=C1CCCC1
inactive: Potency [1] | Potency [2] | Potency [3] | Potency [4]

Cc1ccnc(NS(=O)(=O)c2ccc(N)cc2)n1
inactive: Potency [1] | Potency [2] | Potency [3] | Potency [4]

CO/N=C(\C(=O)O)c1csc(NC(=O)CCl)n1
inactive: Potency [1] | Potency [2] | Potency [3] | Potency [4]

OC[C@@H](O)[C@@H](O)[C@H](O)[C@H](O)CO
inactive: Potency [1] | Potency [2] | Potency [3] | Potency [4]

CCC(C)(CCCC(C)C)OC(C)=O (stereo not given)
inactive: Potency [1] | Potency [2] | Potency [3] | Potency [4]

CC1=C(CC(=O)O)c2cc(F)ccc2/C1=C\c1ccc(S(C)=O)cc1 (stereo not given)
inactive: Potency [1] | Potency [2] | Potency [3] | Potency [4]

C=CC(=O)CC
inactive: Potency [1] | Potency [2] | Potency [3] | Potency [4]

C=CC(=O)NC(C)C
inactive: Potency [1] | Potency [2] | Potency [3] | Potency [4]

CCOc1ccccc1C(N)=O
inactive: Potency [1] | Potency [2] | Potency [3] | Potency [4]

O=CC1CC=CCC1 (stereo not given)
inactive: Potency [1] | Potency [2] | Potency [3] | Potency [4]

CC(C)(CO)[C@@H](O)C(=O)NCCCO
inactive: Potency [1] | Potency [2] | Potency [3] | Potency [4]

CCCCCCOc1ccc(O)cc1
inactive: Potency [1] | Potency [2] | Potency [3] | Potency [4]
